Screens as filed in PubChem.
Luciferase inh: Firefly luciferase inhibition profiling of diverse chemical library using quantitative high-throughput screening. Luciferin 4-monooxygenase (Photinus pyralis), P08659. 76,000 tested, 2.5% active. purified P. pyralis luciferase, luminescence, biochemical. AID 1347043, 2019. Potency, µM (doses to about 115 µM), usual class: inhibitors; also: nearly all actives have a fitted effect of over 65% in size
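Biochemical qHTS: compound (6-point titration) added to 10uM D-luciferin plus 10uM ATP in Tris acetate pH 7.5 buffer with Mg, Tween-20 and BSA, then purified enzyme at 10nM; light output imaged.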
NPR1 antag: Natriuretic polypeptide receptor (hNpr1) antagonism - Primary qHTS; Atrial natriuretic peptide receptor 1 (Homo sapiens), P16066; HEK293 hNpr1 GloSensor cGMP, ANP-stimulated luminescence; Potency, µM (series often up to 46.3 µM), inactives show at the highest dose activity change, negative = inhibition, usual class: inhibitors; 76,000 tested, 1.6% active; AID 1347048, 2019; calls by dose curve; also: nearly all actives have a fitted effect of over 60% in size
Target sequence (P16066 whole entry, looked up): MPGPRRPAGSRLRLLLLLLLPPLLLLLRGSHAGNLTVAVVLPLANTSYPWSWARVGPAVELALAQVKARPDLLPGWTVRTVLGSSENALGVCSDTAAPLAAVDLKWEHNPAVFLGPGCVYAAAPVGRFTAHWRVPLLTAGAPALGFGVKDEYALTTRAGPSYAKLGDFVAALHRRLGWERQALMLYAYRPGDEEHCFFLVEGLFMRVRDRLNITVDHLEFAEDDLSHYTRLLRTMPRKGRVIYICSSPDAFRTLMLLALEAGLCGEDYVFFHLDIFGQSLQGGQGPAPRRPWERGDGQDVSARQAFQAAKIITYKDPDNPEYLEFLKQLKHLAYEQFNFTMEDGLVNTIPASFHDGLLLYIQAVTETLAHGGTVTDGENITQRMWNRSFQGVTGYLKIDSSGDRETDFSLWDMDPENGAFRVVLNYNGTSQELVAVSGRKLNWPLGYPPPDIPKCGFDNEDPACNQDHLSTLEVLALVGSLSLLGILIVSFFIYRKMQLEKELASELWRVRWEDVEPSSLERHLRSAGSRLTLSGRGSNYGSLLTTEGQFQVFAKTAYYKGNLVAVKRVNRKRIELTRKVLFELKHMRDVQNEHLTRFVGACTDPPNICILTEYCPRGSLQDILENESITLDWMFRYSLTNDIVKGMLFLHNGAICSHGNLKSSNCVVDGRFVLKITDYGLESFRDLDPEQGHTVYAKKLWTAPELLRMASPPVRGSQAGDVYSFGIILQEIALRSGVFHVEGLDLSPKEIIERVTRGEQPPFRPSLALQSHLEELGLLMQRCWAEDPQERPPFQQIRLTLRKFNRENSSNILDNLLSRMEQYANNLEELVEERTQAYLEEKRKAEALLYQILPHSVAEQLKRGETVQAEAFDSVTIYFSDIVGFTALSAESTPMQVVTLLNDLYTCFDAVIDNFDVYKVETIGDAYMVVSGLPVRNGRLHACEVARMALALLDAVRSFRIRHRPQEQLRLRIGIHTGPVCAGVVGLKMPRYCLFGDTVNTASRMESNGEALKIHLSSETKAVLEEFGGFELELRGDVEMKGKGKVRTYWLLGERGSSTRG
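HEK293 cells stably expressing human Npr1 and cGMP GloSensor pGS-40F, loaded 2 h with 2% GloSensor reagent, given compound 30 min at room temperature. Luminescence read before and 20 min after 0.1 nM hNppA.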
HEK293 tox: Cytotoxic Profiling in HEK 293 Cell Line of Diverse Libraries Using Quantitative High-Throughput Screening. HEK 293 viability, ATP luminescence (CellTiter-Glo), 48-72 h. Potency, µM (doses to about 115 µM), without a hit: top-dose activity change, negative = cytotoxicity, hits mostly inhibitors. 94,000 tested, 6.6% active; also: nearly all actives have a fitted effect of over 60% in size
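HEK 293 cells seeded at 250 cells/well were exposed to compound for 48 or 72 hr at 37 degree Celsius. Viability taken as ATP content by CellTiter-Glo luminescence.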
GPT2 inh: Primary qHTS assay for inhibitors of Glutamate pyruvate transaminase 2 (GPT2). Alanine aminotransferase 2 (Homo sapiens), Q8TD30. Recombinant GPT2, coupled pyruvate oxidase/HRP Amplex Red fluorescence. Potency, µM (titrated, usually from 57.7 µM), for the others: at the top dose activity change, negative = inhibition, most hits filed as inhibitors. 100,000 tested, 0.25% active. AID 1671188, 2021; also: nearly all actives have a fitted effect of over 60% in size
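Recombinant GPT2 (10ng/uL) with 250uM a-KG and 2mM L-alanine, 30 min at room temperature, in HEPES pH 7.5 buffer. Pyruvate detected by pyruvate oxidase/HRP/Amplex Red fluorescence after 30 min in the dark; AOA (50uM) as positive control.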
NIH3T3 tox: Cytotoxic Profiling in NIH 3T3 Cell Line of Diverse Libraries Using Quantitative High-Throughput Screening; AID 1345082, 2018; Potency, µM (series often up to 96.7 µM), inactives show at the highest dose activity change, negative = cytotoxicity, usual class: inhibitors; NIH 3T3 viability, CellTiter-Glo ATP luminescence, 48-72 h; 94,000 tested, 4.3% active; also: nearly all actives have a fitted effect of over 55% in size
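Viability of NIH 3T3 cells after 48 or 72 hr compound treatment at 37 °C was assessed by CellTiter-Glo, with luminescence imaged following a 10 min room-temperature step.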
An asterisk follows results filed as active; i = inactive; ? = inconclusive; nt = not tested or not shown; ! = not active in a repeat; [ ] = remark or other dose. In the library only some 10% were active in any assay of this set; here they are far more common. Unless noted, calls follow the shape of the dose curve; as a rule, active = well fitted curve in the direction sought with a large enough effect; inconclusive = small, poorly fitted or top-dose-only effect, or another doubt; inactive = no such curve, though single readings can be large; an effect the other way counts as inactive or inconclusive. % is scaled to controls: 0 for no effect and ±100 for the full control effect; potency is read from the fitted curve at half-maximal effect.

SMILES | Luciferase inh | NPR1 antag | HEK293 tox | GPT2 inh | NIH3T3 tox
CCOCCNC(=O)CNC(=O)c1ccc(-c2cccc(C(F)(F)F)c2)cc1 | nt | nt | ? | -12% | ?
Cc1noc(C)c1-c1cc2cc(CN(C)C)oc2c(NCCc2ccccc2)n1 | i | -4%[70.6 µM] | 56µM* | ? | 45µM*
O=C(O)c1cc(-c2ccccc2)nc2ccccc12 | nt | nt | nt | 0% | nt
COc1cc(C)c2c(c1C)C[C@H]([C@H](C)C(=O)NC1CCCC1)CC2 | i | ? | 40µM* | -9%[88.5 µM] | ?
Cc1ccccc1Nc1cnc2ccc(-c3cccc(CO)c3)nn12 | i | -3%[70.6 µM] | 79µM* | -3%[88.5 µM] | ?
COc1cccc(CNC(=O)c2noc(-c3ccc(C)cc3)n2)c1 | 28µM* | -2% | -12% | 3% | -22%
COCCN1CCCN(C(=O)c2cccc(Cl)c2)c2ccccc21 | i | -5% | 45µM* | i | ?
CN1CCN(C(=O)C[C@@H]2CCNC[C@@H]2Cc2cc(-c3ccccc3)on2)CC1 | i | -13%[70.6 µM] | -30%[172 µM] | -11%[88.5 µM] | ?
O=C(NCCCc1ccccc1)C1CCCCN1Cc1ccc(-c2ccsc2)cc1 (configuration not stated) | nt | nt | ? | -25% | 35µM*
COC1CN(C(=O)OCc2ccccc2)CCC(=O)N(C)c2ccccc21 (configuration not stated) | nt | nt | ? | -4%[27.3 µM] | -28%[46.1 µM]
COCC(=O)N1CCCN(CCc2ccccc2)c2ccccc21 | i | -12% | 35µM* | i | -29%
COc1ccc(F)cc1-c1cccc(C(=O)NCCNC(=O)Nc2ccccc2F)c1 | nt | nt | 20µM* | nt | ?
Cc1csc(NC(=O)[C@@H]2CCC[C@@H](NC(=O)c3ccccc3)CN(C)C(=O)C2)n1 | i | -18%[70.6 µM] | -20%[172 µM] | -1%[88.5 µM] | -22%[174 µM]
CC(NC(=O)c1csc(N2CCN(c3ccccc3F)CC2)n1)c1ccccc1 (configuration not stated) | i | 3% | 45µM* | -5% | ?
COc1cccc(-c2ccc(C(=O)N3CCC(N[S+](=O)([O-])c4cccs4)CC3)cc2)c1 | nt | nt | 18µM* | i | 16µM*
COCCN1CCN(C[C@@H]2C=C(C)[C@H](Cc3nnc(-c4ccc(OC)cc4)o3)C[C@H]2C(C)C)CC1 | i | 0% | 40µM* | -8% | 40µM*
Cc1ccccc1CC(=O)N1CCC2(CC1)N=C(c1cccc(Br)c1)NO2 | i | ? | 89µM* | i | ?
Cc1ccc(NC(=O)N2Cc3[nH]cnc3C[C@H]2c2nc(-c3ccc4ccccc4c3)no2)cc1 | 20µM* | -26% | ? | ? | ?
O=C(N1CCOc2ccc(CN3CCc4ccccc4C3)cc2C1)C1(c2ccccc2)CC1 | i | ? | 45µM* | 3% | ?
CC1(C)CN(Cc2cn(Cc3ccccc3)nc2-c2cc3ccccc3o2)CCO1 | i | -3% | ? | ? | ?
COCCN1C(=O)c2ccccc2C(C(=O)Nc2nc3ccccc3[nH]2)C12CCCC2 (configuration not stated) | i | 5% | 5% | i | -4%
O=C(NCc1ccccn1)c1nc2sccn2c1-c1ccccc1 | nt | nt | -23%[172 µM] | 3%[88.5 µM] | ?
CNC(=O)CCn1ncc2cc(OCc3ccccc3-c3c(F)cccc3OC)ccc21 | i | 4%[70.6 µM] | ? | 2%[88.5 µM] | ?
CC(=O)N1CCCN(c2cc(Cl)nc3ccnn23)CC1 | i | 31%[70.6 µM] | -22%[172 µM] | ? | -19%[138 µM]
Clc1cccc(-c2cnc([C@@H]3COCCN3Cc3ccccc3)[nH]2)c1 | i | ? | 100µM* | -1%[88.5 µM] | 79µM*
SMILES | Luciferase inh | NPR1 antag | HEK293 tox | GPT2 inh | NIH3T3 tox
Cc1ccc(-n2cc(CN3CCn4nc(C(O)c5nccn5C)cc4C3)cn2)cc1 (configuration not stated) | ? | 6% | -8% | ? | -23%
CC1(c2ccccc2)N(Cc2ccccc2F)C(=O)OC12CCN(C(=O)CN1CCOCC1)CC2 (configuration not stated) | i | 3% | 4% | -7% | 22µM*
Cc1nn2c(c1-c1ccccc1Oc1ccccc1)N(C(=O)c1cccc(C#N)c1)CCC2 | i | -19%[70.6 µM] | 71µM* | 4%[88.5 µM] | ?
CCOc1ccc(CC(=O)N2CCC(Cc3nc(C(C)C)no3)CC2)cc1 | i | -15% | ? | i | -28%
CC(C)C[C@@H]1N[C@H](C(=O)N2CCN(c3ncccn3)CC2)Cc2c[nH]c3cccc1c23 | i | -1%[70.6 µM] | 79µM* | -14%[88.5 µM] | ?
COc1cccc(C(=O)N2CCCN(c3ccc4nnc(-c5ccccc5)n4n3)CC2)c1 | nt | nt | -25% | nt | ?
COc1ccc(C(=O)N2CC[C@@H]3COCCN(C)[C@@H]3C2)c(OC)c1 | 22µM* | -11% | ? | i | 1%
CN(C)c1cccc(C(=O)NC2CCN(c3cc(-c4ccccc4)[nH]n3)CC2)c1 | 40µM* | -22% | ? | 4% | ?
C[S+](=O)([O-])N1CCC(Cn2ccc3c(N4CCOCC4)nc(-c4cncnc4)cc32)CC1 | i | -9% | -15% | ? | ?
Cc1ccc(NC(=O)N2CCCCCCNC(=O)[C@@H]3CCCC[C@@H]32)cc1C | i | 1% | 3% | 2% | -28%
Cc1cnc(-c2ccccc2)n1C1CCN(C(=O)CC2CCCCC2)C1 (configuration not stated) | nt | nt | -10% | -5% | ?
CCn1nccc1C(=O)NCCn1ccn2nc(-c3ccc(C)c(C)c3)cc2c1=O | 4µM* | -2% | 25µM* | i | -29%
CCn1ncc(NC(=O)Cn2ncc3cc(-c4cccc(OC)c4)ccc32)n1 | ? | ? | -57% | -1% | -67%
COc1ccc(F)cc1-c1ccc(CN2CCCCC2C(=O)NC(C)CCc2ccccc2)cc1 (configuration not stated) | nt | nt | 25µM* | nt | ?
O=C(Cc1ccccc1)Nc1ccc([C@@H](O)[C@H]2COCC(=O)N2Cc2ccc(C(F)(F)F)cc2)cc1 | i | 0% | ? | -2% | 79µM*
CCc1nn(-c2ccc(F)cc2)c(Oc2ccccc2)c1CCC(=O)NCC1CCCO1 (configuration not stated) | i | ? | 40µM* | i | 32µM*
